# A number with no mark means an inactive call. Records with an inconclusive call do not appear. A call without a number means that no potency is given here. The source made the active and inactive calls. Unless noted, calls come from the whole dose curve; as a rule, active = well fitted curve in the direction sought with a large enough effect; inconclusive = small, poorly fitted or top-dose-only effect, or another doubt; inactive = no such curve, though single readings can be large; an effect the other way counts as inactive or inconclusive. Numbered stars: 1 amine (or outer) side, 2 acyl side, 3 side chain; on linkers, the order of the positions; unused ones are H or OH. Bridge positions count the residues as written; N and C are the ends. Square brackets hold non-standard residues; d marks the D form. Peptide text beside a SMILES is read from it. I, II: the chains in the order shown. Actinocin(9to1) = Cc1c2oc3c(C)ccc(C(=O)[*:1])c3nc-2c(C(=O)[*:2])c(N)c1=O; NMeV = CN[C@H](C(=O)O)C(C)C; Sar = CNCC(=O)O
# What was measured:
# [1] = Cell Viability - LYMP2-001 (AID 921);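 note: cells exposed to compound for 24 h at 37 °C; nearly all actives have a fitted effect of over 70% in size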; note: potency is the fitted concentration of half-maximal effect
# Outline: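 CellTiter-Glo luminescence (intracellular ATP) after 24 hr compound exposure at 37 C, 2500 lymphoblastoid cells/well in complete medium. AC50 fitted with standard Hill equation; tetraoctylammonium bromide positive control.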
# [2] = MultiTox-Fluor Cytotoxicity Assay - LYMP1-001 - Dead Cells (AID 946); note: potency is the fitted concentration of half-maximal effect
# Outline: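 LYMP1-001 lymphoblastoid cells (2500/well) treated 16 h at 37 C. Dead-cell protease cleavage of bis-AAF-R110 read at Ex/Em 485/520. Normalized to DMSO and 15 uM tetraoctylammonium bromide; AC50 from Hill fits.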
# [3] = MultiTox-Fluor Cytotoxicity Assay - LYMP1-001 - Live Cells (AID 947)
# [4] = Cell Viability - LYMP1-002 - Assay at 16 hr (AID 948)
# Outline: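 LYMP1-002 human lymphoblastoid cells, 2500/well; 5 hr 37 C; cpd 16 hr 37 C; CellTiter-Glo 30 min RT; luminescence (ATP). Concentration-response, Hill-fit AC50. Pos ctrl tetraoctylammonium bromide.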
# [5] = MultiTox-Fluor Cytotoxicity Assay - LYMP1-002 - Live Cells (AID 955)
# Outline: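 Human lymphoblastoid LYMP1-002 cells, 2500/well, treated 16 h at 37 C in complete medium. Live-cell protease activity via GF-AFC fluorescence (Ex/Em 405/510) after 60 min reagent incubation; AC50 from Hill fits.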
# [6] = MultiTox-Fluor Cytotoxicity Assay - LYMP1-002 - Dead Cells (AID 960); note: nearly all actives have a fitted effect of over 60% in size; note: potency is the fitted concentration of half-maximal effect
# Outline: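 Human lymphoblastoid LYMP1-002 cells, 2500/well, treated 16 h at 37 C; dead-cell protease cleavage of bis-AAF-R110 read by fluorescence (485/520); normalized to DMSO and 15 uM tetraoctylammonium bromide; AC50 from Hill fit.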
# [7] = MultiTox-Fluor Cytotoxicity Assay - LYMP1-003 - Dead Cells (AID 961); note: nearly all actives have a fitted effect of over 70% in size; note: potency is the fitted concentration of half-maximal effect
# Outline: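 LYMP1-003 human lymphoblastoid cells (2500/well) exposed to compound 16 h at 37 C in complete medium; dead-cell protease read with bis-AAF-R110 fluorescence (Ex/Em 485/520) after 60 min at room temperature. Normalized to DMSO and 15 uM tetraoctylammonium bromide; AC50 from Hill fit.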
# [8] = MultiTox-Fluor Cytotoxicity Assay - LYMP1-003 - Live Cells (AID 962);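 note: cytotoxic hits lower the live-cell protease signal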
# Outline: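 LYMP1-003 lymphoblastoid cells, 2500/well in complete medium, treated 16 h at 37 C; live-cell protease cleavage of GF-AFC read by fluorescence (Ex/Em 405/510) after 60 min reagent; AC50 from Hill fits of concentration-response.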
# [9] = target: Muscarinic acetylcholine receptor M1 (Rattus norvegicus) (UniProt P08482); assay: qHTS Assay for Antagonists of Acetylcholine Muscarinic M1 Receptor: Measurement of IP-One Response (AID 944); note: nearly all actives have a fitted effect of over 75% in size
# Outline: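 CHO cells stably expressing rat M1, pretreated 10 min with compound, then stimulated 30 min with carbachol at EC80 (200 nM) in LiCl-containing buffer pH 7.4; IP1 accumulation read by HTRF competition (665/620 nm).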
# [10] = target: Pyruvate kinase (Leishmania mexicana) (UniProt Q27686); assay: qHTS Validation Assay for Inhibitors of Leishmania Mexicana Pyruvate Kinase (AID 945)
# Outline: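 Mutant LmPYK (E451W), 0.2 nM, plus 0.5 mM PEP and 0.1 mM ADP in 50 mM imidazole pH 7.2 containing 0.01% Tween 20 and 0.05% BSA. Incubated 1 h at room temperature; luminescence via PKLight, normalized to DMSO.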
# [11] = target: Pyruvate kinase PKM (Homo sapiens) (UniProt P14618); assay: qHTS Assay for Activators of Human Muscle Pyruvate Kinase (AID 954; active = well fitted curve in the direction sought with a large enough effect, not every such curve was filed as active)
# Outline: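 Purified human PKM2 (0.1 nM) with 0.5 mM PEP (Km) and 0.1 mM ADP in 50 mM imidazole pH 7.2, KCl, MgCl2, 1 h at room temperature; ATP formed read by coupled luciferase luminescence. Normalized to no-enzyme/110 uM thiadiazolimine inhibition; 0.3 nM enzyme column for activation.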
# [12] = Confirmation and Secondary Assay for Modulators of Hemoglobin Beta Chain Splicing at IVS2 654 locus (AID 910);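 note: per-well total GFP intensity by laser scanning cytometry after 2-day treatment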
# Outline: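 HeLa cells stably carrying EGFP interrupted by mutant beta-globin IVS2-654 intron (CMV-driven) were treated with compound for 2 days at 37C; corrected splicing was scored as total peak GFP intensity per well (488 nm excitation, 500-520 nm emission).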
# [13] = Confirmation and Secondary Assay for Modulators of Hemoglobin Beta Chain Splicing at IVS2 705 locus (AID 930);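 note: HeLa cells stably expressing the EGFP-705 splicing reporter; GFP fluorescence per well restored by corrected splicing of the IVS2-705 intron in EGFP; series mostly up to about 46 µM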
# Outline: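 Stable HeLa line with EGFP disrupted by mutant beta-globin intron 2 (705). Overnight attachment, then 2 days of compound at 37C, 5% CO2. Signal: peak GFP intensity summed over objects 5-250 µm.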
# [14] = qHTS Assay for Identification of Small Molecule Agonists for Thrombopoietin (TPO) Signaling Pathway (AID 917)
# Outline: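 Activators of TPO signaling were sought in murine Ba/F3 cells transfected with the human receptor, using a luciferase gene driven by the Glycoprotein IIb promoter; 24-hr compound exposure at 37 C alongside 26 pM TPO, in IL-3-free medium.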
# [15] = qHTS Assay for Identification of Small Molecule Agonists for Hypoxia Response Element Signaling Pathway (AID 914; active = well fitted activation curve with a large enough effect in the signal ratio, with a control signal flat, not every such curve was filed as active; the % refers to the signal ratio); settings: ME-180 (cervical carcinoma) HRE-bla reporter, beta-lactamase ratio, CoCl2, 17 h; active compounds read high
# Outline: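 Reporter activity (beta-lactamase, CCF4 460nm/530nm ratio) in HRE-bla ME-180 cells is recorded after 17 h compound exposure with EC50 CoCl2 at 37 degrees Celsius. AC50 values come from titration data.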
# Chain of Pyruvate kinase PKM (Homo sapiens) (P14618 whole entry, looked up): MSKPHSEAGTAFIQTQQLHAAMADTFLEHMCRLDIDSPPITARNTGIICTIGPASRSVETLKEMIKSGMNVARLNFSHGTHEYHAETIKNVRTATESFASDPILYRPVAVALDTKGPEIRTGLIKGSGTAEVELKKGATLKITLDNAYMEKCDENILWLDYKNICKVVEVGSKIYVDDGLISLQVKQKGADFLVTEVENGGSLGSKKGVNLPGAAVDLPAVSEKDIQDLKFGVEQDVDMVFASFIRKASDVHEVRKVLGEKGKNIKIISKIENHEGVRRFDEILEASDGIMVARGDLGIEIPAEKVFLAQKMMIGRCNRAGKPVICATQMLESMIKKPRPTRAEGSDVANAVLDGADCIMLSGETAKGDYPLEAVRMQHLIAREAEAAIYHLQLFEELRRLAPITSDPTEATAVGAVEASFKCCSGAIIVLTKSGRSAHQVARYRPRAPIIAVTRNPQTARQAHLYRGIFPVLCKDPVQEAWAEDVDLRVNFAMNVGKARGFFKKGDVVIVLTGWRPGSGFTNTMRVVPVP
# Chain of Pyruvate kinase (Leishmania mexicana) (Q27686 2-499 E452W): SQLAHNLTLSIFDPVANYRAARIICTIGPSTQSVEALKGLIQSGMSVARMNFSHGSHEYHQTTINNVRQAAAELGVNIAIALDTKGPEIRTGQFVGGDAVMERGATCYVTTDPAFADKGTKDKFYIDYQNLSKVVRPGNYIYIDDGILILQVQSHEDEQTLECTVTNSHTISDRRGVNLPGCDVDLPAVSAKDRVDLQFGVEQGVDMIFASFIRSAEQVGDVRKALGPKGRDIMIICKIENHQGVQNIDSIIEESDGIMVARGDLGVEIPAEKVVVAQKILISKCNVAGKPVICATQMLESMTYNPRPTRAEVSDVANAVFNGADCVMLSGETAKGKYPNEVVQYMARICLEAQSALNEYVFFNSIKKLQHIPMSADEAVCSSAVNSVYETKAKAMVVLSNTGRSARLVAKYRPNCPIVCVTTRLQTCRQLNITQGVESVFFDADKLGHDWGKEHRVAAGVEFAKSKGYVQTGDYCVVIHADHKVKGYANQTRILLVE
# Chain of Muscarinic acetylcholine receptor M1 (Rattus norvegicus) (P08482 whole entry, looked up): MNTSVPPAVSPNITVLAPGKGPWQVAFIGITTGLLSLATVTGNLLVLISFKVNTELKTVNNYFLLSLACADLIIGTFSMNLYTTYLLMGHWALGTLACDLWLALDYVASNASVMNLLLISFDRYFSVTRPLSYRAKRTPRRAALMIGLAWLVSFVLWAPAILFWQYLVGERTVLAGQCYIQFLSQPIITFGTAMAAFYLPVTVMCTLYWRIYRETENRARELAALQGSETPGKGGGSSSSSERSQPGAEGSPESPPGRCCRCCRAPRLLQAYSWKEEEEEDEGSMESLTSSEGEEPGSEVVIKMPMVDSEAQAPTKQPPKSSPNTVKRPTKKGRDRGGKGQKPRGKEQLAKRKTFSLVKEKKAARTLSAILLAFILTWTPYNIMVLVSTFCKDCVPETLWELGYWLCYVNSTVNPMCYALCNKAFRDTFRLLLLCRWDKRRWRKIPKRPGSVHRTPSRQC
smiles,measurement,setting,value
O=C(O)CCCCC(=O)O,Potency,[1],inactive
same,Potency,[2],inactive
same,Potency,[3],inactive
same,Potency,[4],inactive
same,Potency,[5],inactive
same,Potency,[6],inactive
same,Potency,[7],inactive
same,Potency,[8],inactive
Oc1ccc(Cl)cc1Sc1cc(Cl)ccc1O,Potency,[2],inactive
same,Potency,[8],inactive
CC(C)COC(=O)OCN1C(=O)CN(CCN2CC(=O)N(COC(=O)OCC(C)C)C(=O)C2)CC1=O,Potency,[9],inactive
same,outcome,[10],inactive
same,outcome,[11],inactive
Cc1cc(=O)n(-c2ccccc2)n1C,outcome,[12],inactive
same,outcome,[13],inactive
"Cc1c2oc3c(C)ccc(C(=O)N[C@@H]4C(=O)N[C@H](C(C)C)C(=O)N5CCC[C@H]5C(=O)N(C)CC(=O)N(C)[C@@H](C(C)C)C(=O)O[C@@H]4C)c3nc-2c(C(=O)N[C@@H]2C(=O)N[C@H](C(C)C)C(=O)N3CCC[C@H]3C(=O)N(C)CC(=O)N(C)[C@@H](C(C)C)C(=O)O[C@@H]2C)c(N)c1=O (I: T[dV]P[Sar][NMeV] / II: T[dV]P[Sar][NMeV]; ester I:1-I:C, II:1-II:C; linker I:N-II:N via Actinocin(9to1))",Potency,[2],12.6 nM (active)
same,Potency,[6],25.1 nM (active)
same,Potency,[7],50.1 nM (active)
COc1ccc(C2C(=O)c3ccccc3C2=O)cc1,outcome,[12],inactive
same,outcome,[13],inactive
CC(CCc1ccccc1)NCC(O)c1ccc(O)c(C(N)=O)c1 (stereo not given),outcome,[12],inactive
same,outcome,[13],inactive
C/C=C(/C(=C/C)c1ccc(O)cc1)c1ccc(O)cc1,outcome,[12],inactive
same,outcome,[13],inactive
Nc1cc(Cl)c(NC2=NCCN2)c(Cl)c1,outcome,[14],inactive
same,Potency,[9],inactive
same,outcome,[10],inactive
same,outcome,[11],inactive
CN1[C@@H]2CC[C@H]1CC(OC(=O)c1c[nH]c3ccccc13)C2 (stereo not given in full),outcome,[14],inactive
same,outcome,[10],inactive
same,outcome,[11],inactive
CCCC1O[C@@H]2C[C@H]3[C@@H]4CCC5=CC(=O)C=C[C@]5(C)[C@H]4[C@@H](O)C[C@]3(C)[C@]2(C(=O)CO)O1 (stereo not given in full),outcome,[10],inactive
same,outcome,[11],inactive
CCN(CC)CCOC(=O)C(c1ccccc1)C1CCCCC1 (stereo not given),outcome,[12],inactive
same,outcome,[13],inactive
c1ccc(-c2ccc(C(c3ccccc3)n3ccnc3)cc2)cc1 (stereo not given),outcome,[12],inactive
same,outcome,[13],inactive
CO/N=C1\CN(c2nc3c(cc2F)c(=O)c(C(=O)O)cn3C2CC2)CC1CN (stereo not given),outcome,[12],inactive
same,outcome,[13],inactive
Cc1ccnc(NS(=O)(=O)c2ccc(N)cc2)n1,outcome,[12],inactive
same,outcome,[13],inactive
CC(C)(C(=O)c1cccnc1)c1cccnc1,activation,[15],-12.9%
CC(=O)O[C@]1(C(C)=O)CC[C@H]2[C@@H]3C[C@H](C)C4=CC(=O)CC[C@]4(C)[C@H]3CC[C@@]21C,Potency,[1],31600 nM (active)
same,Potency,[2],inactive
same,Potency,[3],inactive
same,Potency,[4],inactive
same,Potency,[5],inactive
same,Potency,[6],inactive
same,Potency,[7],inactive
same,Potency,[8],inactive

# — PubChem BioAssay (NCATS)
